# CHRM1 agonist = human M1 muscarinic receptor agonism. P11229. CHO-K1 hM1, Fluo-8 calcium fluorescence, agonist mode; 0% DMSO, 100% acetylcholine EC100. activation, % at 3 µM. 0.33% of 360,000 active;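 active = activation above the run's mean compound activation plus 3 SD, cut at about 16% in these data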;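 also: peak over basal fluorescence ratio within a 140 s kinetic read after compound addition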
# SKN-1 block = blocks SKN-1 activity in C. elegans; C. elegans VP596 Pgst-4::GFP/RFP ratio, acrylamide-induced, 24 h; inhibition, % at 21.8 µM; 0.49% of 360,000 active;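 active = interference check ratio from 0.5 to 1.5 plus GFP to RFP signal ratio inhibition reaching or exceeding a fixed threshold, cut at about 30% in these data, passing the limit was not always enough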
# M1 antag = antagonists of human M1 muscarinic receptor | P11229 | CHO-K1 hM1, Fluo-8 calcium fluorescence, ACh EC80 antagonist | inhibition, % at 3 µM | 1.3% of 360,000 active | AID 588852;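 active = percent inhibition above its own plate's cutoff, namely the mean of that plate's compound wells plus 3 SD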;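 also: peak over basal fluorescence ratio during 140 s after agonist addition; 0% = ACh EC80 plus DMSO and 100% = DMSO alone without agonist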
# Myeloid diff MLP = compounds promoting myeloid differentiation; 1% of 360,000 active; AID 624256; calls only at 10 µM; ER-HoxA9 myeloid progenitors, lysozyme-GFP differentiation, flow cytometry;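 active = normalized GFP-positive differentiation at or above the plate's own cutoff, the solvent-only control mean plus 3 SD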;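 also: cells exposed to compound for four days before flow analysis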
# ATG4B inhibitor = inhibitors of human ATG4B cysteine protease; Q9Y4P1; ATG4B cleavage of LC3-PLA2, NBD-HPC fluorescence, 1 h; inhibition, % at 8.33 µM; 0.51% of 340,000 active; in the data active = inhibition above about 40%
# CHRM1 PAM = human CHRM1 positive allosteric modulation; P11229; CHO-K1 hM1, Fluo-8 calcium fluorescence, ACh EC20; 0% = ACh EC20, 100% = maximal ACh; activation, % at 3 µM; 0.088% of 360,000 active; AID 588819; in the data active = activation above about 19%, passing the limit was not always enough
# PLA2 counter = PLA2 (human) inhibition in ATG4B counter-screen; inhibition, % at 8.33 µM; AID 588402; shares compounds with ATG4B inhibitor; purified PLA2, NBD-C6-HPC fluorescence, 45 min; 66% of 1,600 active; in the data active = inhibition above about 50%
# Target sequence (P04054 whole entry, looked up): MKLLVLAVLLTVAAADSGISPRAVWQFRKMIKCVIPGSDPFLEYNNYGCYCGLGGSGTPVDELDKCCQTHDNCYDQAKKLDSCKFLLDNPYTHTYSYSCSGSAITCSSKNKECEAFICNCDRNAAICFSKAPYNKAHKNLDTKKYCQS
# * hit, by the source's call; i = inactive; u = inconclusive; x = no result given. Sampled rows, rich in hits. Any-hit rate of the full collection: about 3.5%.
SMILES,CHRM1 agonist,SKN-1 block,M1 antag,Myeloid diff MLP,ATG4B inhibitor,CHRM1 PAM,PLA2 counter
CC(=O)c1ccc(NS(=O)(=O)c2ccc(C)cc2)cc1,-2.8,-9.1,-11.6,i,-2.9,-4.2,x
O=C(CCC1CCCC1)Nc1ccccc1-c1ccccc1,-8.8,15.0,-9.1,i,45.4*,3.0,50.3*
N#Cc1c(-c2ccccc2)cc(-c2ccccc2)[nH]c1=O,-4.7,-8.2,-9.8,i,9.8,6.1,x
Cc1cccc(C)c1NC(=O)C1CCCN1S(=O)(=O)c1ccc2c(c1)n(C)c(=O)c(=O)n2C (centres undefined),-4.0,-4.8,16.2,i,-5.2,-5.2,x
COC(=O)NNC(=O)COc1cc(C)c(Br)cc1C(C)C,-8.2,3.8,-5.5,i,40.8*,7.0,-14.4
O=C(c1cc(COc2cccc3cccnc23)on1)N1CCC[C@H]1CO,-0.3,5.0,-14.4,i,x,11.3,x
O=C(CCC1CCCCC1)Nc1ccccc1-c1ccccc1,-7.1,15.5,-6.0,i,52.8*,4.3,54.1*
COc1ccccc1OCC(=O)Nc1cc(S(=O)(=O)N2CCCCC2)ccc1N1CCCCC1,-8.7,18.3,13.4,i,41.8*,-14.3,0.6
CCOC(=O)c1c(C)[nH]c(C)c1C(=O)CSc1nc2ccccc2n1CC,-8.0,-0.1,9.5,i,-0.4,-8.2,x
O=C(/C=C/c1ccccc1)N1CCN(Cc2nc3ccccc3c(=O)[nH]2)CC1,-5.9,10.5,-2.4,i,-8.6,5.2,x
CC1CCCC(C)N1CC(O)Cn1c2ccccc2c2ccccc21 (centres undefined),-7.9,11.9,-9.2,i,1.9,-3.2,x
CCN(CC)S(=O)(=O)c1ccc(N2CCOCC2)c(NC(=O)COc2ccccc2C)c1,-6.5,10.5,-2.6,i,62.0*,7.1,75.9*
CC(C#N)Sc1nc2ccccc2c(=O)n1-c1ccccc1 (centres undefined),-7.9,21.3,-1.1,i,47.4*,0.2,56.3*
CCOc1cccc(/C=N/Nc2ccc(S(=O)(=O)N(CC)CC)cn2)c1O,-8.2,2.6,-0.4,u,-18.2,-3.4,x
CC(=O)c1c(C)[nH]c(C(=O)CSc2nc3ccccc3c(=O)n2CCCN2CCOCC2)c1C,-5.2,-3.1,-1.7,i,3.5,5.7,x
OCCN(Cc1ccccc1)Cc1ncccc1O,-3.0,12.5,-11.9,i,-3.8,5.2,x
O=C1C(=O)c2c(C(=O)c3ccccc3)coc2-c2ccccc21,2.2,-6.0,-4.5,u,64.5*,-5.7,88.8*
CCOC(=O)C1=C(N)OC2=C(C(=O)CC(C)(C)C2)C1c1cc(CSc2nnnn2C)cs1 (centres undefined),-2.6,2.9,-4.5,i,-14.2,3.4,x
c1ccc(CSc2nnc(-c3cccnc3)o2)cc1,-3.1,-2.3,-6.5,i,-0.8,7.8,x
CC1CCc2nn(CC(=O)N3CCCCCC3)cc2C1 (centres undefined),-4.4,-0.9,-12.4,i,-1.0,9.5,x
O=C(Cc1cccs1)Nc1cccc(-c2nnc(-c3ccco3)o2)c1,-7.8,20.0,7.8,i,3.7,-5.7,x
O=[N+]([O-])c1cccc(S(=O)(=O)Nc2nc3ccccc3nc2Nc2cccc(S(=O)(=O)N3CCCCC3)c2)c1,-8.8,-1.9,-0.6,i,46.0*,-0.4,49.7
CCOC(=O)c1c(C)[nH]c(C)c1C(=O)CSc1nc2ccccc2c(=O)n1-c1ccc(CC)cc1,-3.8,13.6,-8.8,i,52.1*,9.1,66.5*
COc1ccc(S(=O)(=O)N(Cc2cccs2)C2CCCC2)cc1,-5.0,9.9,1.7,i,50.3*,-9.4,53.5*
O=C(CN1CCN(C(C(=O)Nc2cc(C(F)(F)F)ccc2Cl)c2ccccc2)CC1)NC1CC1 (centres undefined),-1.5,-0.6,0.8,i,-2.6,-6.7,x
O=C(Nc1cc(C(=O)Nc2ccccc2C(=O)O)cc(C(=O)Nc2ccccc2C(=O)O)c1)c1ccccc1,2.6,-7.5,-24.9,i,67.9*,15.5,84.2*

# Screening data from PubChem BioAssay.
